Data reported in PubChem BioAssay (NCATS).
Results filed as inconclusive are left out. For some of these results: Results with a measured potency or affinity are listed apart. Calls of active or inactive are those of the source.

Legend:
[1] = Ebola virus entry assay, blue channel fluorescence
[2] = Ebola virus entry assay, green fluorescence channel
[3] = Ebola virus entry assay, ratio channel readout
[4] = Ebola virus entry assay, blue channel fluorescence; remark: listed apart in the source
[5] = Ebola virus entry assay, ratio channel
[6] = Ebola virus entry assay, green channel fluorescence
[7] = Ebola virus entry assay, reporter ratio channel; AC50: Channel type: primary unless noted; outcome: Channel type: primary unless noted
[8] = Ebola virus entry cell assay, ratio channel
[9] = Ebola virus entry assay, blue channel fluorescence; remark: listed apart in the source
[10] = Ebola virus entry assay, blue channel (ratio component)
[11] = Ebola virus entry reporter assay, green channel fluorescence
[12] = qHTS profiling of the MIPE4 collection as inhibitors of Plasmodium falciparum (DD2) proliferation (AID 743345); settings: P. falciparum Dd2 in erythrocytes, SYBR Green DNA, 72 h; at 28.5 µM (top of the series) unless noted
Outline: (§1)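 Erythrocytes infected with P. falciparum (0.3% parasitemia, 2.5% hematocrit) incubated with compounds 72 h at 37 C, 5% CO2. Lysis with saponin/Triton buffer containing SYBR Green I, overnight at room temperature in the dark; DNA fluorescence (485/535 nm) normalised to 0.29 uM artemisinin and DMSO.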

[13] = qHTS profiling of the MIPE4 collection as inhibitors of Plasmodium falciparum (DD2) proliferation (Rep 2) (AID 743346); settings: P. falciparum Dd2 in erythrocytes, SYBR Green DNA, 72 h; at 28.5 µM (top of the series) unless noted
Outline: as §1

[14] = qHTS profiling of the MIPE4 collection as inhibitors of Plasmodium falciparum (HB3) proliferation (AID 743347); settings: P. falciparum HB3 in erythrocytes, SYBR Green DNA, 72 h; at 28.5 µM (top of the series) unless noted
Outline: as §1

[15] = High-throughput drug toxicity screening in the BPDCN cell line Cal-1 (AID 1224825); settings: Cal-1 BPDCN cell viability, qHTS; at 45.8 µM (top of the series) unless noted
Outline: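 Cal-1 cells, 500 per well in phenol-red-free RPMI with 10% FBS, exposed to compounds for 48 hours at 37C, 5% CO2. Viability read by CellTiter-Glo luminescence; percent activity normalized to DMSO (100%) and 9.2 uM bortezomib final (0%).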

[16] = qHTS assay for measurement of the activity of small molecule inhibitors on Zika virus induced Caspase-3 activity in human iPSC derived neural progenitor cells (hNPCs) (AID 1224857; active = well fitted inhibition curve with a large enough effect; note: nearly all actives have a fitted effect of over 65% in size); settings: hNPCs ZIKV-induced caspase-3/7, Caspase-Glo luminescence, 6 h; series mostly up to 45.7 µM
Outline: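 Quantitative HTS format: human iPSC neural progenitors, 1 h compound pretreatment, ZIKV 2 FFU/cell for 6 h at 37 C. Percent inhibition derived from luminescent caspase-3/7 signal between uninfected and infected controls.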

[17] = qHTS assay for measurement of the activity of small molecule inhibitors on Zika virus induced Caspase-3 activity in human astrocytoma cells (AID 1224859; active = well fitted inhibition curve with a large enough effect); settings: SNB-19 ZIKV-induced caspase-3/7, luminescence, 6 h; series mostly up to 45.7 µM
Outline: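 Readout is luminescence from Caspase-Glo 3/7 added after a 6 h ZIKV infection (2 FFU/cell) of compound-pretreated (1 h) SNB-19 cells; data expressed as % inhibition versus uninfected and infected wells.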

C=C[C@H]1CN2CC[C@H]1C[C@H]2[C@H](O)c1ccnc2ccc(OC)cc12
active: AC50 [4] 25.1 µM | AC50 [5] 22.4 µM | AC50 [7] 22.4 µM
inactive: outcome [1] | outcome [2] | outcome [3] | outcome [6] | outcome [8]

S=P(N1CC1)(N1CC1)N1CC1
inactive: outcome [1] | outcome [2] | outcome [3] | outcome [5] | outcome [6] | outcome [9] | outcome [7] | outcome [10] | outcome [8]

COc1c(N2C[C@@H]3CCCN[C@@H]3C2)c(F)cc2c(=O)c(C(=O)O)cn(C3CC3)c12
inactive: outcome [1] | outcome [2] | outcome [3] | outcome [4] | outcome [5] | outcome [6] | outcome [9] | outcome [7] | outcome [10] | outcome [11] | outcome [8]

CC(NC(C)(C)C)C(=O)c1cccc(Cl)c1 (stereo not drawn)
inactive: outcome [1] | outcome [2] | outcome [3] | outcome [4] | outcome [6] | outcome [9] | outcome [7] | outcome [10] | outcome [11] | outcome [8] | outcome [16] | outcome [17]
97.9%: viability (% of control) [15]
31%: parasite growth, % of control (lower = inhibition) [13]
55.9%: parasite growth remaining, % of DMSO control (lower = more inhibition) [12]
7.91%: growth, % of control [14]

O=C(O)CCCc1ccc(N(CCCl)CCCl)cc1
11.8%: viability (% of control) [15]
81.2%: parasite growth, % of control (lower = inhibition) [13]
54.2%: growth, % of control [14]
82.7%: parasite growth remaining, % of DMSO control (lower = more inhibition) [12]
inactive: outcome [1] | outcome [2] | outcome [3] | outcome [5] | outcome [6] | outcome [9] | outcome [7] | outcome [10] | outcome [8] | outcome [16] | outcome [17]

CNCCCC12CCC(c3ccccc31)c1ccccc12
inactive: outcome [2] | outcome [7] inactive [Channel type: confirmation] | outcome [10]
active: AC50 [1] 3.16 µM | AC50 [3] 3.17 µM | AC50 [4] 3.55 µM | AC50 [5] 3.16 µM | AC50 [8] 3.16 µM

CC1COc2c(N3CCN(C)CC3)c(F)cc3c(=O)c(C(=O)O)cn1c23 (stereo not drawn)
inactive: outcome [1] | outcome [2] | outcome [3] | outcome [4] | outcome [6] | outcome [9] | outcome [7] | outcome [10] | outcome [11] | outcome [8]

CN1C(C(=O)Nc2ccccn2)=C(O)c2ccccc2S1(=O)=O
inactive: outcome [1] | outcome [2] | outcome [3] | outcome [4] | outcome [6] | outcome [9] | outcome [7] | outcome [10] | outcome [8]

NC(=O)N1c2ccccc2C=Cc2ccccc21
inactive: outcome [1] | outcome [2] | outcome [3] | outcome [5] | outcome [6] | outcome [9] | outcome [7] | outcome [10] | outcome [11] | outcome [8]

CCC1(C)CC(=O)NC1=O (stereo not drawn)
111%: parasite growth remaining, % of DMSO control (lower = more inhibition) [12]
96.3%: parasite growth, % of control (lower = inhibition) [13]
inactive: outcome [1] | outcome [2] | outcome [3] | outcome [4] | outcome [5] | outcome [6] | outcome [9] | outcome [7] | outcome [10] | outcome [11] | outcome [8]

Cc1nnc(SCC2=C(C(=O)O)N3C(=O)[C@@H](NC(=O)Cn4cnnn4)[C@H]3SC2)s1
inactive: outcome [1] | outcome [2] | outcome [3] | outcome [4] | outcome [6] | outcome [9] | outcome [7] | outcome [10] | outcome [8]

NS(=O)(=O)c1cc(C2(O)NC(=O)c3ccccc32)ccc1Cl (stereo not drawn)
inactive: outcome [1] | outcome [2] | outcome [3] | outcome [4] | outcome [5] | outcome [6] | outcome [9] | outcome [7] | outcome [10] | outcome [8]

Nc1ccc(C(=O)O)c(O)c1
inactive: outcome [1] | outcome [2] | outcome [3] | outcome [6] | outcome [9] | outcome [7] | outcome [10] | outcome [11] | outcome [8]

C=CCC1([C@H](C)CCC)C(=O)NC(=O)NC1=O
inactive: outcome [1] | outcome [2] | outcome [3] | outcome [4] | outcome [6] | outcome [9] | outcome [7] | outcome [10] | outcome [8] | outcome [16] | outcome [17]

CC(C)N(CCC(C(N)=O)(c1ccccc1)c1ccccn1)C(C)C (stereo not drawn)
100%: parasite growth remaining, % of DMSO control (lower = more inhibition) [12]
inactive: outcome [1] | outcome [2] | outcome [3] | outcome [5] | outcome [6] | outcome [9] | outcome [7] | outcome [10] | outcome [11] | outcome [8] | outcome [16] | outcome [17]
95.7%: growth, % of control [14]
42.5%: parasite growth, % of control (lower = inhibition) [13]

CC(CCc1ccc(O)cc1)NCCc1ccc(O)c(O)c1 (stereo not drawn)
inactive: outcome [1] | outcome [2] | outcome [3] | outcome [6] | outcome [9] | outcome [7] | outcome [10] | outcome [11] | outcome [8]

NC(N)=NC(=O)Cc1c(Cl)cccc1Cl
inactive: outcome [1] | outcome [2] | outcome [3] | outcome [4] | outcome [5] | outcome [6] | outcome [9] | outcome [7] | outcome [10] | outcome [11] | outcome [8]

C[C@]12CCC(=O)C=C1CC[C@H]1[C@@H]3CC[C@](O)(C(=O)CO)[C@@]3(C)C[C@H](O)[C@@]12F
inactive: outcome [1] | outcome [2] | outcome [3] | outcome [5] | outcome [6] | outcome [9] | outcome [7] | outcome [10] | outcome [11] | outcome [8]
